The campaign covered roughly 52,000 compounds. About 1,700 (3.3%) were called active. The full list was thinned out, with actives kept by preference. Values without a mark were called inactive. Cut-off read from the data, not from the text of the source: active = survival mostly below about 52% (no sharp cut-off); inactive = mostly above about 56%.
What follows are compounds tested on Wild type (assay: S. aureus survival, RN4220 and DeltatarO strains – OD600, teichoic acid synthesis inhibitors, primary screen (AID 463173)). Conditions: S. aureus RN4220 wild type/DeltatarO growth, OD600, 18 h, hits give low values, screened at 18.75 µg/mL (by protocol).

Structure (SMILES) | survival
O=C(CS(=O)(=O)c1cccc2nsnc12)NCc1ccccc1Cl | 136%
O=S(=O)(Nc1cccc(-c2ccc(N3CCCCCC3)nn2)c1)c1ccc(F)cc1 | 55%
Cc1ccc(C)n1-c1c(C(=O)NCC(C)c2ccccc2)sc2ncccc12 (stereo not given) | 73%
COC(=O)c1ccccc1NC(=O)c1ccc(COc2ccccc2Cl)o1 | 68%
CC(=O)Nc1ccc(C(=O)N2CC(C)OC(C)C2)cc1 (stereo not given) | 133%
CCc1cccc(NC(=O)CN(c2ccc(C)c(C)c2)S(=O)(=O)c2ccsc2C(=O)OC)c1 | -6% (active)
Cc1ccc(Nc2nc3nonc3nc2Nc2cccc(C(F)(F)F)c2)cc1Cl | 0% (active)
Cc1ccnc(NS(=O)(=O)c2cc(-c3cc(C)no3)ccc2C)c1 | 78%
O=C(NC1CCCCCC1)c1ccc(CS(=O)c2ccc(Br)cc2)o1 (stereo not given) | 94%
COc1cccc(CNS(=O)(=O)c2cnc(N)nc2)c1 | 57%
C=CCc1ccccc1OCC(O)CN1CCN(c2ccccc2)CC1 (stereo not given) | 54%
Cc1csc2nc(COC(=O)c3cccc(NC(=O)COc4ccc(Cl)cc4)c3)cc(=O)n12 | 78%
CCOc1ccc(C(=O)c2cnc3ccc(Cl)cc3c2S(=O)(=O)c2ccc(C)cc2)cc1 | 86%
CC1CCN(S(=O)(=O)c2ccc3c(ccn3CC(=O)NCc3ccccc3F)c2)CC1 | 53%
CCCCn1c(SCc2ccccc2C#N)nc2c(sc3ccccc32)c1=O | 14% (active)
Cc1ccc(C)c(NC(=O)C(=O)NCCc2csc3nc(-c4ccccc4C)nn23)c1 | 129%
CC(Oc1ccc(F)cc1)C(=O)N1CCC(c2nc3ccccc3s2)CC1 (stereo not given) | 80%
Cc1cc([N+](=O)[O-])ccc1NC(c1nnc(-c2ccccc2)o1)c1ccccc1F (stereo not given) | 99%
CCOc1ccc(-c2csc(/C(C#N)=C/c3ccc(Br)cc3)n2)cc1 | 71%
CCOc1ccc(-c2nc(CSCC(=O)NCc3ccc(C)cc3)c(C)o2)cc1 | 73%

Structure (SMILES) | survival
O=C(c1ccc2c(Cl)c3c(nc2c1)CCCC3)N1CCN(c2ccc(Cl)cc2)CC1 | 90%
Cc1nonc1C(=O)NCC(=O)O | 91%
CCc1ccc(OCC(=O)Nc2ccc3oc(-c4ccc(OC)cc4)nc3c2)cc1 | 79%
CC(C)(C)NC(=O)C1CC(=O)OC1(C)C (stereo not given) | 107%
CCCCn1c(C2CC(=O)N(c3ccc(OCC)cc3)C2)nc2ccccc21 (stereo not given) | 84%
COc1ccccc1CNC(=O)CCn1cnc2ccccc2c1=O | -6% (active)
COc1cc(C(=O)OCc2cc(=O)n3ccsc3n2)cc(OC)c1OC | -4% (active)
Cc1ccc(/C=N/NC(=O)C2=NNC(=O)C2C)o1 (stereo not given) | 107%
O=C(NCC1CCN(Cc2cccc(Cl)c2)CC1)Nc1ccc(F)c(Cl)c1 | 14% (active)
Oc1ccccc1-c1nc2cnccn2c1Nc1ccc(Cl)cc1 | -16% (active)
Cc1ccc(-n2nc(C(=O)N3CCCCC3C)c(=O)n(C)c2=O)cc1 (stereo not given) | 80%
COc1ccc(N2CC(NC(=O)c3ccc(OC(C)C)cc3)CC2=O)cc1 (stereo not given) | -2% (active)
COc1cccc(/C=C/c2nc(C#N)c(N3CCCCC3)o2)c1 | 67%
Cc1ccc(-n2nc(C)c3c(C(=O)Nc4ccc(Br)c(C)c4)cc(C)nc32)cc1 | 78%
CCOC(=O)c1c(C)n(-c2ccccc2)c2ccc(OC(=O)c3ccccc3)cc12 | 0% (active)
Oc1ccc(Br)cc1C1CC(c2ccccc2)=NC(c2ccco2)N1 (stereo not given) | 1% (active)
Cc1ccc(-c2nc(C)c(CCNC(=O)C(=O)Nc3ccc(C)c(Cl)c3)s2)cc1 | 76%
CCc1ccc(CNC(=O)c2ccc3c(c2)nc2n3CCOC2)cc1 | 111%
Cc1ccc(Sc2c(C)nn(C(=O)c3ccc(Br)cc3)c2C)cc1 | 13% (active)
CCc1cccc(NC(=O)CSc2ncc3c(n2)-c2ccc(Cl)cc2N(Cc2ccccc2)S3(=O)=O)c1 | 101%

Structure (SMILES) | survival
Cc1cc(Cl)ccc1NC(=O)Cn1nc(C)c2c(C)n(-c3ccccc3)nc2c1=O | 45%
COc1ccccc1OC(C)C(=O)NCC1(N2CCOCC2)CCCCC1 (stereo not given) | 87%
CCNc1cc(N2CCN(C3CCCCC3)CC2)c2noc3c2c1C(=O)c1ccccc1-3 | 84%
CCCCNC(=O)c1cc(-c2ccc(OC)cc2)nc2n[nH]c(-c3cccc([N+](=O)[O-])c3)c12 | 80%
Cc1cccc(CNC(=O)Cn2ccc3cc(S(=O)(=O)N4CCCCCC4)ccc32)c1 | -6% (active)
Cc1ccc(Nc2c(-c3ccsc3)nc3cccc(C)n23)cc1 | 19%
COc1ccccc1C(=O)Nc1ccc(OCc2cc(=O)n3ccc(C)cc3n2)cc1 | 85%
O=C(NCCc1ccc(Cl)cc1)C1COc2ccccc2C1 (stereo not given) | 88%
COc1ccc(S(=O)(=O)NCCc2csc3nc(-c4ccccc4)nn23)cc1OC | 71%
CCOC(=O)c1cc(C(C)(C)C)oc1CN | 95%
O=C(Nc1ccccc1C(F)(F)F)C1CCN(S(=O)(=O)c2ccccc2)CC1 | 72%
Fc1ccc(F)c(Nc2c3c(nc4ccc(Cl)cc24)CCC3)c1 | -1% (active)
O=C(NCCC1=CCCCC1)c1ccc2c(c1)N(Cc1ccc(Cl)cc1)C(=O)c1ccccc1S2(=O)=O | 104%
COC(=O)c1ccc(NC(=O)CC2C(=O)N(c3ccc(F)cc3)C(=O)N2Cc2ccc(OC)cc2)cc1 (stereo not given) | 131%
CCn1cc(C(=O)NCC(C)C)c(=O)c2cc(F)c(N3CCN(C(=O)c4ccco4)CC3)cc21 | 107%
O=C(Nc1cccc(F)c1)c1ccc2oc(=O)n(Cc3ccccc3)c2c1 | 81%
O=S(=O)(c1ccc(-c2csc(=Nc3ccc(F)cc3)n2CCCCCCO)cc1)N1CCCC1 | 55%
CCOC(=O)Cn1c(=O)n(-c2ccccc2OC)c2nc(-c3ccccc3)nc(C(N)=O)c21 | -3% (active)
Cc1cc(-c2nc3ncccc3o2)ccc1NC(=O)COc1cc(C)c(Cl)c(C)c1 | 80%
CCOc1ccc(-c2cc(NC(=O)Nc3ccc(Cl)cc3)c(C(=O)OC)s2)cc1 | 88%

Reference: PubChem BioAssay AID463173 (ICCB-Longwood Screening Facility, Harvard Medical School, 2010)
